The results in this text go back to PubChem BioAssay (NCATS).

SMILES strings stand for the structures. Results filed as inconclusive are left out. Calls of active or inactive are those of the source. The call rests on the fitted dose curve; in most records, active means well fitted cell-killing curve with a large enough effect; inconclusive means small, poorly fitted or top-dose-only effect, or effect the other way; inactive means no such curve, though single readings can be large or run the other way.

Test [1] can be described thus: Viability qHTS for spleen associated tyrosine kinase inhibitor (SYKi) naive MV4-11 cells (AID 1963823). Further: nearly all actives have a fitted effect of over 40% in size. The essentials:
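Luminescence from CellTiter-Glo, developed 10 min at room temperature, gave viability of MV4-11 cells never exposed to SYK inhibitor. Cells (500/well) had been incubated with compounds for 72 hr under standard culture conditions.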
A general note: In qHTS, concentration-response curves come from the screen itself.

The nature of test [2]: Viability qHTS for spleen associated tyrosine kinase inhibitor (SYKi) drug resistant MV4-11 cells (AID 1963824). Further: nearly all actives have a fitted effect of over 35% in size. The essentials:
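CellTiter-Glo luminescence, read 10 min after reagent addition, reports viability after a 72 hr compound exposure. Cells are an MV4-11 line made resistant to SYK inhibition, seeded at 500 per well onto compound-containing plates.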
Potency means the concentration at half of the fitted maximal effect.

For the compound `COC(=O)C1=C[C@@H](O)[C@@H](O)[C@H](O[C@@H]2O[C@H](COC(=O)/C=C/c3ccccc3)[C@@H](O)[C@H](O)[C@H]2O)C1`, the Potency result in test [1] and in test [2] was “inactive” each time.
Take `C/C1=C\CC[C@H](C)CCO[C@@H]2O[C@H](CO[C@@H]3OC[C@](O)(COC1=O)[C@H]3O)[C@@H](O)[C@H](O)[C@H]2O`: the Potency result in test [1] and in test [2] was “inactive” each time.
Turning to `C=C1C(=O)O[C@@H]2[C@H]1CC[C@H](C)[C@]1(CCC(=O)O1)C2(C)O` (stereo partly drawn), the figures for the Potency in test [1] and in test [2] were 16.4 µM (active) and 6.51 µM (active), respectively.
On to `CCC(C)(NC(=O)C(CCC(N)=O)NC(=O)C1CC(O)CN1C(=O)C(C)(C)NC(=O)C(C)(C)NC(=O)C(CC(C)C)NC(=O)CNC(=O)C(NC(=O)C(C)(C)NC(=O)C(C)(C)NC(=O)C(C)(C)NC(=O)C(Cc1ccccc1)NC(C)=O)C(C)C)C(=O)N1CC(O)CC1C(=O)NC(C)(C)C(=O)NC(CO)Cc1ccccc1` (stereo not drawn), for which the results for the Potency in test [1] and in test [2] were 1.74 µM (active) and 0.616 µM (active), respectively.
Consider `COC(=O)C1=CO[C@@H](O[C@@H]2O[C@H](CO)[C@@H](O)[C@H](O)[C@H]2O)[C@@H]2[C@@H](CO)[C@@H](O)C(O)[C@H]12` (stereo partly drawn), for which the Potency entry in test [1] and in test [2] was “inactive” each time.
As to `COc1cc([C@H]2OC[C@](O)(Cc3ccc(O[C@@H]4O[C@H](CO)[C@@H](O)[C@H](O)[C@H]4O)c(OC)c3)[C@@H]2CO)ccc1O`, the Potency entry in test [1] and in test [2] was “inactive” in each case.
In the case of `CC(C)(O)c1ccc2c(c1)C(O)CC1C(C)(C(=O)O)CCCC21C` (stereo not drawn), the Potency entry in test [1] and in test [2] was “inactive” throughout.
Turning to `Cc1nc(N2CCN(C(=O)c3ccco3)CC2)c2c3c(sc2n1)CCCC3`, the figures for the Potency in test [1] and in test [2] were 9.2 µM (active) and 14.6 µM (active), respectively.
Regarding `C=C1C(=O)OC2/C=C(\C)CC/C=C(\C=O)C(OC)C(OC(=O)C(C)CC)C12` (stereo not drawn), the Potency was 3.21 µM (active) in test [1] and 2.02 µM (active) in test [2].
In the case of `CC(NC(=O)c1ccccc1N)C(=O)O` (stereo not drawn), the Potency entry in test [1] and in test [2] was “inactive” each time.
On to `CC(C)CC(=O)O[C@@H]1O[C@H](CO)[C@@H](O[C@H]2O[C@H](C)[C@@H](N[C@H]3C=C(CO)[C@@H](O[C@H]4O[C@H](CO)[C@@H](O[C@H]5O[C@H](CO)[C@@H](O[C@H]6O[C@H](CO)[C@@H](O)[C@H](O)[C@H]6O)[C@H](O)[C@H]5O)[C@H](O)[C@H]4O)[C@H](O)[C@H]3O)[C@H](O)[C@H]2O)[C@H](O)[C@H]1O`, for which the viability (% of control) in test [1] was 82.5% [at 9.25 µM] (inactive). In test [2], the viability, % of control is 101% [at 9.25 µM] (inactive).
Consider `CCCCCOc1ccc(-c2cc(-c3ccc(C(=O)N[C@H]4C[C@@H](O)[C@@H](O)NC(=O)C5[C@@H](O)[C@@H](C)CN5C(=O)C([C@H](O)CC(N)=O)NC(=O)C([C@H](O)[C@@H](O)c5ccc(O)c(OS(=O)(=O)O)c5)NC(=O)C5C[C@@H](O)CN5C(=O)C([C@@H](C)O)NC4=O)cc3)no2)cc1` (stereo partly drawn), for which the Potency result in test [1] and in test [2] was “inactive” in each case.
As for `CC1=C(C)C(=O)C(CCCCC#CCCCC#CCO)=C(C)C1=O`, the Potency in test [1] is 11.9 µM (active); in test [2] it was 13.3 µM (active).
For `CC1(C)C(O)CCC2(C)C1C(O)C=C1COC(=O)C12O` (stereo not drawn), the Potency entry in test [1] and in test [2] was “inactive” in each case.
With `CC(C)=CCC[C@](C)(O[C@@H]1O[C@H](CO[C@@H]2O[C@@H](CO)[C@H](O)[C@H]2O)[C@@H](O)[C@H](O)[C@H]1O)[C@H]1CC[C@]2(C)[C@@H]1[C@H](O)C[C@@H]1[C@@]3(C)CC[C@H](O[C@@H]4O[C@H](CO)[C@@H](O)[C@H](O)[C@H]4O[C@@H]4O[C@H](CO)[C@@H](O)[C@H](O)[C@H]4O)C(C)(C)[C@@H]3CC[C@]12C`, the Potency entry in test [1] and in test [2] was “inactive” each time.
As for `CN(C)c1cc2c(Nc3ccc4c(cnn4Cc4ccccc4)c3)ncnc2cn1`, the Potency in test [1] was 8.2 µM (active); in test [2], 9.2 µM (active).
For the compound `CC(=O)OCC(=O)O[C@@H]1[C@H]2[C@@H](OC(=O)c3ccccc3)[C@@H](C)C[C@]2(O)[C@H](OC(C)=O)C2(C)[C@H]3CC(C)(C)C(=O)[C@@H]3CC1(OC(C)=O)[C@@H]2OC(C)=O` (stereo partly drawn), the Potency result in test [1] and in test [2] was “inactive” each time.
With `Cc1cn([C@H]2C[C@H](O)[C@@H](CO)O2)c(=O)nc1N`, the Potency entry in test [1] and in test [2] was “inactive” each time.
Turning to `CC(C)(O)/C=C/C(=O)[C@](C)(O)[C@H]1[C@H](O)C[C@@]2(C)[C@@H]3CC=C4[C@@H](C=C(O[C@@H]5O[C@H](CO)[C@@H](O)[C@H](O)[C@H]5O)C(=O)C4(C)C)[C@]3(C)C(=O)C[C@]12C`, the Potency result in test [1] and in test [2] was “inactive” in each case.
With `C[C@@H]1O[C@@H](O[C@@H]2[C@@H](O)[C@@H](O)[C@H](O[C@@H]3[C@@H](O)[C@@H](O[C@]4(CO)O[C@H](CO)[C@@H](O)[C@@H]4OC(=O)/C=C/c4ccc(O)cc4)O[C@H](CO)[C@H]3OC(=O)/C=C/c3ccc(O)cc3)O[C@H]2C)[C@H](O)[C@H](O)[C@H]1O`, the viability (% of control) in test [1] was 81.6% [at 9.25 µM] (inactive). Also, the viability, % of control in test [2] was 117% [at 9.25 µM] (inactive).
As for `CC1CCC2C(C(=O)O)=COC(O[C@@H]3O[C@H](CO)[C@@H](O)[C@H](O)[C@H]3O)C12` (stereo partly drawn), the Potency entry in test [1] is “inactive”. Moreover, the Potency in test [2] is 16.1 µM (active).
For `CC(=O)N[C@@H](CCCCN)C(=O)N(C)[C@@H](CC(C)C)C(=O)N[C@H](C(=O)N(C)[C@@H](Cc1ccccc1)C(=O)N[C@H](Cc1ccccc1)C(N)=O)C(C)C`, the viability (% of control) in test [1] was 93.5% [at 4.97 µM] (inactive). The viability, % of control in test [2] is 103% [at 4.97 µM] (inactive).
Regarding `CN1[C@@H]2CC[C@H]1CC(OC(=O)C(CO)c1ccccc1)C2` (stereo partly drawn), the Potency result in test [1] and in test [2] was “inactive” in each case.
Consider `CC1C(=O)OCC2=CC[N+]3([O-])CCC(OC(=O)C(C)(O)C1(C)O)C23` (stereo not drawn), for which the Potency result in test [1] and in test [2] was “inactive” in each case.
